These results are taken from PubChem BioAssay (EPA / NIEHS).

Molecules are shown by their SMILES. Results filed as inconclusive are left out. Activity calls are given as the source filed them. How the source made its calls: active means hit-call score of the fitted dose curve at least 0.9, where 1 is the maximum; inconclusive means response in the unintended direction; inactive means score below 0.9.

The target of test [1] is rat Glutamate Metabotropic Receptor 5 (MGluR5), Grm5 (gene 24418) (UniProt P31424). In words: NVS_GPCR_rmMGluR5: NovaScreen (NVS) G Protein-Coupled Receptor Assay for rat Glutamate Metabotropic Receptor 5 (MGluR5) (AID 2283307). The gist of the method:
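Rat whole-brain membrane preparation; filter-based radioligand binding read by scintillation counting, 1.5 h after dosing. Single-point screen at 25 uM in duplicate; hits over threshold (e.g. 30% inhibition) retested in concentration-response up to 50 uM; loss of signal vs DMSO.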

Test [2] has as its target rat Opioid Receptor, Non-selective Sodium (Na+) Binding, Oprm1 (gene 25601) (UniProt P33535). In words: NVS_GPCR_rOpiate_NonSelectiveNa: NovaScreen (NVS) G Protein-Coupled Receptor Assay for rat Opioid Receptor, Non-selective Sodium (Na+) Binding (AID 2283311). The gist of the method: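 Rat forebrain membranes, radioligand displacement with filter scintillation counting, 1.5 h incubation. Screened in duplicate at 25 µM; hits then run in concentration-response up to 50 µM; loss of binding fitted versus DMSO.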

The target in a further test is Adra2b (gene 24174) (UniProt P19328). The test is described as follows: NVS_GPCR_rmAdra2B: NovaScreen (NVS) G Protein-Coupled Receptor Assay for hybird cells Adrenergic, Alpha 2B Receptor (Adra2B) (AID 2283306). Put shortly: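 Radioligand filter-binding assay on membrane proteins from neuroglioma/blastoma hybrid cells (rodent), 1 h after dosing; scintillation counting, loss of signal vs DMSO. Primary screen in duplicate at 25 uM, actives then run in concentration series.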

Test [3] addresses rat Neonicotinoid receptor (NNR), Chrna7 (gene 25302) (UniProt Q05941). The test is described as follows: NVS_LGIC_rNNR_BungSens: NovaScreen (NVS) Ligand-Gated Ion Channel Assay for rat Neonicotinoid receptor (NNR) (AID 2283315). Put shortly:
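Radioligand displacement binding on rat cortical membranes, 2.5 h incubation, filtration and scintillation counting. Loss of specific binding fitted relative to DMSO.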

Test [4] concerns the target rat Serotonin, 5-Hydroxytryptamine Receptor (5HT), Non-Selective Binding, Htr1a (gene 24473) (UniProt P19327). In words: NVS_GPCR_r5HT_NonSelective: NovaScreen (NVS) G Protein-Coupled Receptor Assay for rat Serotonin, 5-Hydroxytryptamine Receptor (5HT), Non-Selective Binding (AID 2283295). The gist of the method:
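Radioligand displacement on rat cortical membranes, 1 h incubation, filter-based scintillation counting. Primary duplicates at 25 uM, actives retested in concentration series; loss of signal fitted against DMSO as baseline.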

Test [5] has as its target rat Neurokinin-1 Receptor (NK1), Tacr1 (gene 24807) (UniProt P14600). The test is described as follows: NVS_GPCR_rNK1: NovaScreen (NVS) G Protein-Coupled Receptor Assay for rat Neurokinin-1 Receptor (NK1) (AID 2283309). The gist of the method:
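Rat submaxillary gland membranes; radioligand displacement read by filter-based scintillation counting after 1 h. Primary screen in duplicate at 25 uM; actives retested in concentration series; loss of binding fitted versus DMSO.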

The target of test [6] is rat Neurokinin-3 Receptor (NK3), Tacr3 (gene 24808) (UniProt P16177). The test is described as follows: NVS_GPCR_rNK3: NovaScreen (NVS) G Protein-Coupled Receptor Assay for rat Neurokinin-3 Receptor (NK3) (AID 2283310). Put shortly:
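Rat cortical membranes; radioligand binding with filtration and scintillation counting, 2 h after dosing. Primary screen in duplicate at 25 uM, then concentration-response up to 50 uM; loss of binding signal relative to DMSO.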

Test [7] concerns the target rat Vasopressin 1 Receptor (V1), Avpr1a (gene 25107) (UniProt P30560). In words: NVS_GPCR_rV1: NovaScreen (NVS) G Protein-Coupled Receptor Assay for rat Vasopressin 1 Receptor (V1) (AID 2283316). Put shortly:
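Radioligand binding on rat liver membranes, 1.5 h incubation, filter-based scintillation counting. Single 25 uM screen in duplicate; chemicals meeting threshold (e.g. 30% inhibition) run in concentration-response up to 50 uM.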

Test [8] addresses rat Opioid Receptor, Non-selective Binding, Oprm1 (gene 25601) (UniProt P33535). The test is described as follows: NVS_GPCR_rOpiate_NonSelective: NovaScreen (NVS) G Protein-Coupled Receptor Assay for rat Opioid Receptor, Non-selective Binding (AID 2283318). Put shortly: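 Rat forebrain membranes, cell-free radioligand binding with filter-based scintillation counting, read 1.5 h after dosing. Primary screen in duplicate at 25 uM; actives retested in concentration series. Loss of signal versus DMSO baseline scored.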

A short description of test [9]: NVS_IC_rCaDHPRCh_L: NovaScreen (NVS) Ion Channel Assay for rat Calcium Channel, Type L, Dihydropyridine Site (CaDHPRCh_L) (AID 2283320). The gist of the method: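 Radioligand binding to dihydropyridine site on rat cortical membranes, filter-based scintillation counting, 1 h after dosing. Screened in duplicate at 25 uM; actives rerun in concentration-response up to 50 uM. Loss of signal versus DMSO baseline.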

The target in test [10] is Sodium channel protein type 1 subunit alpha (Rattus norvegicus) (UniProt P04774). In words: NVS_IC_rNaCh_site2: NovaScreen (NVS) Ion Channel Assay for rat Sodium Channel, Site 2 (NaCh) (AID 2283322).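 Further: hit means loss of radioligand binding signal relative to DMSO so AC50 marks displacement.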 The gist of the method:
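Membranes: rat forebrain. Format: competitive radioligand displacement, filter separation, scintillation readout, 1 h exposure. Primary screen in duplicate at 25 uM; actives retested in concentration series.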

In test [11] the target is rat Gamma-Aminobutyric Acid Type B Receptor (GABBR), Gabbr1 (gene 81657) (UniProt Q9Z0U4). In words: NVS_GPCR_rGABBR: NovaScreen (NVS) G Protein-Coupled Receptor Assay for rat Gamma-Aminobutyric Acid Type B Receptor (GABBR) (AID 2283301). The gist of the method: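 Radioligand displacement on rat cortical membranes, 1 h, filter-based scintillation counting. Primary screen at 25 uM in duplicate; compounds passing threshold re-tested in concentration-response up to 50 uM; loss of binding fitted against DMSO.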

Test [12] concerns the target rat Somatostatin Receptor (SST), Sstr1 (gene 25033) (UniProt P28646). The test is described as follows: NVS_GPCR_rSST: NovaScreen (NVS) G Protein-Coupled Receptor Assay for rat Somatostatin Receptor (SST) (AID 2283314). Put shortly:
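Rat forebrain membranes; radioligand displacement read by filter-based scintillation counting 1 h after dosing. Primary screen in duplicate at 25 uM. Actives (e.g., 30% inhibition) were rerun as concentration-response to 50 uM max and fitted against DMSO.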

Test [13] concerns the target rat Adrenergic, Alpha 1A Receptor (Adra1A), Adra1a (gene 29412) (UniProt P43140). The test is described as follows: NVS_GPCR_rAdra1A: NovaScreen (NVS) G Protein-Coupled Receptor Assay for rat Adrenergic, Alpha 1A Receptor (Adra1A) (AID 2283296). The gist of the method: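 Rat cortical membranes pretreated with chlorethyl clonidine; competitive radioligand displacement, 1 h. Filter-based scintillation counting. Primary screen in duplicate at 25 uM, actives followed in concentration series.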

The subject of test [14] is rat Adrenergic, Alpha 1B Receptor (Adra1B), gene 24173. The test is described as follows: NVS_GPCR_rAdra1B: NovaScreen (NVS) G Protein-Coupled Receptor Assay for rat Adrenergic, Alpha 1B Receptor (Adra1B) (AID 2283297). The gist of the method: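 Rat liver membranes, radioligand displacement with filter-based scintillation detection, 1 h incubation. Primary screen in duplicate at 25 uM; actives retested in concentration series; activity relative to DMSO.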

Test [15] deals with rat Histamine Receptor (H3), Hrh3 (gene 85268) (UniProt Q9QYN8). In words: NVS_GPCR_rH3: NovaScreen (NVS) G Protein-Coupled Receptor Assay for rat Histamine Receptor (H3) (AID 2283303). The gist of the method:
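Rat forebrain membranes incubated 1 h with compound; radioligand displacement measured by filter-based scintillation counting. Single-concentration duplicates at 25 µM, then concentration-response up to 50 µM, relative to DMSO.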

Chain of rat Neonicotinoid receptor (NNR), Chrna7 (gene 25302) (Q05941 whole entry, looked up): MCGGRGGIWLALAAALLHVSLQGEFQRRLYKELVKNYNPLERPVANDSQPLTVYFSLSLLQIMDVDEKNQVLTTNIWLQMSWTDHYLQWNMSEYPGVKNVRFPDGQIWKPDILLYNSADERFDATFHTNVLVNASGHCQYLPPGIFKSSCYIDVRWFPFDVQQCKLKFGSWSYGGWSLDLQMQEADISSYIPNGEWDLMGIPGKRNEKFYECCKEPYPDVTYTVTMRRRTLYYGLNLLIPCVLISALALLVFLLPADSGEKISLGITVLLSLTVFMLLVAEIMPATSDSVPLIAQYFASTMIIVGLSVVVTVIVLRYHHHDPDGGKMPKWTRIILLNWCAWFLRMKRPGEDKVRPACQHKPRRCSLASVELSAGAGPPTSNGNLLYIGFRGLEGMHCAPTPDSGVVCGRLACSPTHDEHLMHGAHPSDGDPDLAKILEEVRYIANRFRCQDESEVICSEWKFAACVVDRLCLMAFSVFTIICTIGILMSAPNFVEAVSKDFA
Chain of rat Neurokinin-3 Receptor (NK3), Tacr3 (gene 24808) (P16177 whole entry, looked up): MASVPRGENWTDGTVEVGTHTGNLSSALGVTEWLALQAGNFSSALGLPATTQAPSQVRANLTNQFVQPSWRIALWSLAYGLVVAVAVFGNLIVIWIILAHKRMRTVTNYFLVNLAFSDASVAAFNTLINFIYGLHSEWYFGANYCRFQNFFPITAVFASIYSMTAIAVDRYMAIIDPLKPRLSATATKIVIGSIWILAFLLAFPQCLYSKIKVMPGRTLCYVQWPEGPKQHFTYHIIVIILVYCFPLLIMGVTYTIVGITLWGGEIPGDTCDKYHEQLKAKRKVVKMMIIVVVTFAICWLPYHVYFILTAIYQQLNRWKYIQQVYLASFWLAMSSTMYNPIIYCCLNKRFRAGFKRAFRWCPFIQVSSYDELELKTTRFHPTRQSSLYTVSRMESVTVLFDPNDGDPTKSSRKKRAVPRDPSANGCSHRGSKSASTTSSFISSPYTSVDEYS
Chain of Adra2b (gene 24174) (P19328 whole entry, looked up): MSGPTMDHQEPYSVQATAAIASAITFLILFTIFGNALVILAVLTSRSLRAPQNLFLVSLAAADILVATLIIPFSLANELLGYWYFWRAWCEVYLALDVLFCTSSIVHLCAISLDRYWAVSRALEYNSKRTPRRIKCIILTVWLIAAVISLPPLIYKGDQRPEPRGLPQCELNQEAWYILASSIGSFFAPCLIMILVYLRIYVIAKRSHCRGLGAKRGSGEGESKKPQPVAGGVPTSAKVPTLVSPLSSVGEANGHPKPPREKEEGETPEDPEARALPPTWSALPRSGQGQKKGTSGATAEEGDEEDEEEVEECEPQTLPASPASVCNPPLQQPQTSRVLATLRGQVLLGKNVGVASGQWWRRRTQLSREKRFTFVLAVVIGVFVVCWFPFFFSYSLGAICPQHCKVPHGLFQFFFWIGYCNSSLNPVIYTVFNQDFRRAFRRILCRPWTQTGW
Chain of rat Serotonin, 5-Hydroxytryptamine Receptor (5HT), Non-Selective Binding, Htr1a (gene 24473) (P19327 whole entry, looked up): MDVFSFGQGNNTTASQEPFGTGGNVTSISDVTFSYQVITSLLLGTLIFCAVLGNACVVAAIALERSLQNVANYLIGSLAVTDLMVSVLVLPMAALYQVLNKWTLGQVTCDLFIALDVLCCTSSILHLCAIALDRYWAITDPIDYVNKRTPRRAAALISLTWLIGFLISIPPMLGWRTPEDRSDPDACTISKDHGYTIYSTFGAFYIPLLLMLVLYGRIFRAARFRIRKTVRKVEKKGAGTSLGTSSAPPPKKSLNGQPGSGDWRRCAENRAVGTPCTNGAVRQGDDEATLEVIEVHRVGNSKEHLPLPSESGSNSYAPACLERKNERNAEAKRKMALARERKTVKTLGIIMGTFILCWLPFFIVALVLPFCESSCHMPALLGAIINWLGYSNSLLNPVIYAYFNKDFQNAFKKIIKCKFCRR
Chain of rat Opioid Receptor, Non-selective Binding, Oprm1 (gene 25601) (P33535 whole entry, looked up): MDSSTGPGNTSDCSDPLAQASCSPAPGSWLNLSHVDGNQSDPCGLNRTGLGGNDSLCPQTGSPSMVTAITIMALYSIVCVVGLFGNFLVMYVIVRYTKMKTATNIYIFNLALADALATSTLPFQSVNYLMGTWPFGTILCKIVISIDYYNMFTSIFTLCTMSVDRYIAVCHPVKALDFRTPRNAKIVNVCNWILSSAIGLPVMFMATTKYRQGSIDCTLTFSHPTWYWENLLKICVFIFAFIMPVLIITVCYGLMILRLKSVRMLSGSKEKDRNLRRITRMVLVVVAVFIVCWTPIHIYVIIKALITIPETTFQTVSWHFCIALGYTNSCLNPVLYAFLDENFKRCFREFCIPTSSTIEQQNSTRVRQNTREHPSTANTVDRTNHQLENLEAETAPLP
Chain of rat Opioid Receptor, Non-selective Sodium (Na+) Binding, Oprm1 (gene 25601) (P33535 whole entry, looked up): as above
Chain of rat Neurokinin-1 Receptor (NK1), Tacr1 (gene 24807) (P14600 whole entry, looked up): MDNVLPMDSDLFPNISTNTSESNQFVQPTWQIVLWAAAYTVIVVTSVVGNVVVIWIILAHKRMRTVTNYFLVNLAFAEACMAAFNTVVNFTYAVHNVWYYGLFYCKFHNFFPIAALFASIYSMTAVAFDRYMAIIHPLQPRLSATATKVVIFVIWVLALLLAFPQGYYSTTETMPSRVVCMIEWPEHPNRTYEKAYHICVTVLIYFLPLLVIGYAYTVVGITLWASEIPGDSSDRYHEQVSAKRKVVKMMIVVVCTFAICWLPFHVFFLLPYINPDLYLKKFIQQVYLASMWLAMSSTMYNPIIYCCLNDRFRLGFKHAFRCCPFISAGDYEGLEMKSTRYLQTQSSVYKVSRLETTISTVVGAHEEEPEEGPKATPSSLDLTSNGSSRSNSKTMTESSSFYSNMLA
Chain of rat Adrenergic, Alpha 1A Receptor (Adra1A), Adra1a (gene 29412) (P43140 whole entry, looked up): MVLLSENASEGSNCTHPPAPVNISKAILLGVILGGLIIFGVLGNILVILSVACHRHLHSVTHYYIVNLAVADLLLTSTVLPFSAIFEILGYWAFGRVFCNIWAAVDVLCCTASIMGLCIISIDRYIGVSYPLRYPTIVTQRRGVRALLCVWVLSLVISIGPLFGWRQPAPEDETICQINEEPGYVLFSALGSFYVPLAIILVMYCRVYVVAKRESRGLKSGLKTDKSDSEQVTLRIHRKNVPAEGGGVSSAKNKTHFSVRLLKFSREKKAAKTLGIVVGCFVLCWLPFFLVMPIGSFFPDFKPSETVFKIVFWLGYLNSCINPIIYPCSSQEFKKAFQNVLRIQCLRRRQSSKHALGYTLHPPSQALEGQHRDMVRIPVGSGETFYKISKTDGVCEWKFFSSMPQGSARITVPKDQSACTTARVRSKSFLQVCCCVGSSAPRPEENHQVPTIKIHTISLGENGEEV
Chain of rat Histamine Receptor (H3), Hrh3 (gene 85268) (Q9QYN8 whole entry, looked up): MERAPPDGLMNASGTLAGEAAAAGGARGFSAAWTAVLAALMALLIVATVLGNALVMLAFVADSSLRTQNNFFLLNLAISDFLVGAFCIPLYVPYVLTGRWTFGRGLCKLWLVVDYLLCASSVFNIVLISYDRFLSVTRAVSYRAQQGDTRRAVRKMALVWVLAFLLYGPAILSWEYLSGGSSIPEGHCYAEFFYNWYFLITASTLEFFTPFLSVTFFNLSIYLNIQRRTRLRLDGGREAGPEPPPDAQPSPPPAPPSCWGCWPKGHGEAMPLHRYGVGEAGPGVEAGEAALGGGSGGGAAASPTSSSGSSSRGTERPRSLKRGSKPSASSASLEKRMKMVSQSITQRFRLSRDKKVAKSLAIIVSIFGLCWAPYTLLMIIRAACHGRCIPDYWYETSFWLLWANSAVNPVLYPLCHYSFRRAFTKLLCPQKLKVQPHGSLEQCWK
Chain of rat Gamma-Aminobutyric Acid Type B Receptor (GABBR), Gabbr1 (gene 81657) (Q9Z0U4 whole entry, looked up): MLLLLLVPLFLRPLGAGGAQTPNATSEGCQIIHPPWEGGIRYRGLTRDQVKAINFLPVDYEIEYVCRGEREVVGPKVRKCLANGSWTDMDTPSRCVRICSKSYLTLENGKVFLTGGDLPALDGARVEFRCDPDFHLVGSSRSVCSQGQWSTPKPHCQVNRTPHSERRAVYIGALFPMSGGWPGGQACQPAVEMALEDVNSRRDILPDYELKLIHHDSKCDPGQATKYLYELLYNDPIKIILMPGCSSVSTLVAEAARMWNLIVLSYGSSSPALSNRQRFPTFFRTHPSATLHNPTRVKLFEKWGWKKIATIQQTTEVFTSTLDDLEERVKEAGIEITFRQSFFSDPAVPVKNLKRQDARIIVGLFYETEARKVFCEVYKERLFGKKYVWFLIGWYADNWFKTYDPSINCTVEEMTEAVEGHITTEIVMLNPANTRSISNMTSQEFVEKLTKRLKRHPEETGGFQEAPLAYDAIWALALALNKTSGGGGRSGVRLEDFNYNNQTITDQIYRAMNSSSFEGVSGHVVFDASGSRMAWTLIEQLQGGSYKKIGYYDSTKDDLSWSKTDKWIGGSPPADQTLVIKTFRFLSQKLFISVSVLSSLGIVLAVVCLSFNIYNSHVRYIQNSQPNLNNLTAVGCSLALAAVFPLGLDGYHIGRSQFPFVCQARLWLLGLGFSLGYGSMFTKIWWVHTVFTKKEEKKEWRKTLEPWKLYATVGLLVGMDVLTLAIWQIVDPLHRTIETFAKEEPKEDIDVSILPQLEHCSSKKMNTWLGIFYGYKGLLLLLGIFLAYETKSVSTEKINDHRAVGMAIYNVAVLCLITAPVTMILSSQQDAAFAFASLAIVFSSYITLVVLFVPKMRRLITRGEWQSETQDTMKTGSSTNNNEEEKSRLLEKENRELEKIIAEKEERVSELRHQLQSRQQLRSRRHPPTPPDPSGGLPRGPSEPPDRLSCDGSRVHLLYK

Turning to `O=CCCCC=O`, the molecule was called inactive in test [1].

Consider `O=c1c(-c2ccc(O)cc2)coc2cc(O)cc(O)c12`, for which, in test [2], the outcome was inactive.

Turning to `O=C1CCC(C2CCCCC2)CC1`, the call (with Adra2b (gene 24174); in test [3]) was inactive.

With `CCN(Cc1cccnc1)C(=O)c1cccc(Cl)c1[C@]1(C)C(=O)N(Cc2ccc(OC)cc2OC)c2ccc(Cl)cc21`, the AC50 (commonly the concentration at which the activity in the assay is half-maximal) is 17.4 µM (active) in test [4]; 4.68 µM (active) with Adra2b (gene 24174); 23.6 µM (active) in test [5]; 9.75 µM (active) in [6]; 13.9 µM (active) in [2]; 29 µM (active) in test [7]. Further, the AC50 in [8] was 5.25 µM (active); in test [9], 5.48 µM (active); in [10], 17.5 µM (active).

On to `CCCCCCCCOC(=O)c1cc(O)c(O)c(O)c1`, for which, in [6], the molecule was classed as inactive. For the same molecule, in test [10], the AC50 was 17.7 µM (active).

Consider `CC/C(=C(/CC)c1ccc(O)cc1)c1ccc(O)cc1`, for which the call in [11] was inactive. Further, the figures for the AC50 in test [12] and in [8] were 25 µM (active) and 12 µM (active), respectively.

With `CCCOC(=O)c1cc(O)c(O)c(O)c1`, in test [6], the AC50 was 7.59 µM (active).

For `Cc1cc2c(cc1C(F)(F)F)N(C(=O)Nc1ccc(Oc3cccnc3C)nc1)CC2`, the AC50 in test [4] was 0.43 µM (active).

`CC(O)CC(C)(C)O` (configuration not stated): the call in test [6], in test [2] and in test [10] was inactive.

`COc1cc(C(=O)NC2CCN(C)CC2)ccc1Nc1ncc2c(n1)N(C1CCCC1)CC(F)(F)C(=O)N2C`: the result in test [4], in [2] and in test [3] was inactive. In addition, the AC50 was 7.27 µM (active) in test [13]; 15.5 µM (active) in [14]; 3.19 µM (active) in test [15]; 18.8 µM (active) with Adra2b (gene 24174); 13.9 µM (active) in test [5]; 2.03 µM (active) in test [10].

`O=C1c2ccccc2C(=O)N1CCc1noc(-c2ccc(CN3CCCCCC3)s2)n1`: the molecule was called inactive in test [4], in test [6] and in [3]. Moreover, the AC50 is 5.59 µM (active) in [13]; 16.8 µM (active) in test [15]; 3.3 µM (active) with Adra2b (gene 24174); 12 µM (active) in test [5]; 21.1 µM (active) in [8]; 6.2 µM (active) in test [9]. Also, the AC50 in test [10] was 13.4 µM (active).
